Reference: PubChem BioAssay (NCATS)
“And” between values parts separate entries of the source, which are not always exact repeats. Identical values can stand only once. Unmarked numbers belong to inactive results. Records with an inconclusive call do not appear. Where a call stands in place of a potency, no number is given. The source made the active and inactive calls. Calls follow the shape of the dose curve; as a rule, active = well fitted curve in the direction sought with a large enough effect; inconclusive = small, poorly fitted or top-dose-only effect, or another doubt; inactive = no such curve, though single readings can be large; an effect the other way counts as inactive or inconclusive.

Assays:
[1] = qHTS Assay for Identifying Gametocytocidal Compounds (AID 743244); also: potency is read from the fitted curve at half-maximal effect;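 as to max response: actives lower the fluorescent signal which means gametocytes are killed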; details: P. falciparum 3D7 stage III-V gametocytes, alamarBlue, 72 h; max response: active compounds read low
Outline: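 Stage III–V gametocytes of P. falciparum 3D7 were seeded at 20,000 cells/well onto pre-dispensed compounds. After 72 h, 37 °C, 5% CO2, alamarBlue was added for another 24 h.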

[2] = qHTS assay for measurement of the activity of small molecule inhibitors on Zika virus induced Caspase-3 activity in human iPSC derived neural progenitor cells (hNPCs) (AID 1224857); details: hNPCs ZIKV-induced caspase-3/7, Caspase-Glo luminescence, 6 h; series mostly up to 45.7 µM; also: nearly all actives have a fitted effect of over 65% in size
Outline: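 Values are percent inhibition of virus-induced caspase-3/7 signal, scaled between uninfected cells and ZIKV-infected cells. Infection used 2 FFU/cell for 6 h after 1 h compound exposure.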

[3] = qHTS assay for measurement of the activity of small molecule inhibitors on Zika virus induced Caspase-3 activity in human astrocytoma cells (AID 1224859); details: SNB-19 ZIKV-induced caspase-3/7, luminescence, 6 h; series mostly up to 45.7 µM
Outline: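 Compound added 1 h pre-infection; ZIKV 2 FFU/cell on SNB-19 cells, 6 h, 37 C/5% CO2. Caspase-Glo 3/7 luminescence; values as % inhibition of ZIKV-induced caspase activity.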

Row | SMILES | max response [1] | outcome [2] | outcome [3] | Potency [1]
1 | COc1ccc(OC)c(C(O)CNC(=O)CN)c1 (stereo not given) | -3.82% | inactive | inactive | –
2 | C[C@H]1[C@H](NC(=O)/C(=N/OC(C)(C)C(=O)O)c2csc(N)n2)C(=O)N1S(=O)(=O)O (stereo in doubt) | -0.904% | inactive | inactive | –
3 | Cc1onc(-c2c(Cl)cccc2Cl)c1C(=O)N[C@@H]1C(=O)N2[C@@H]1SC(C)(C)[C@@H]2C(=O)O | -15.6% | inactive | inactive | –
4 | O=C(COc1ccc(Cl)cc1)N1CCN(Cc2ccc3c(c2)OCO3)CC1 | -7.26% | inactive | inactive | –
5 | CCCN1CCCC[C@H]1C(=O)Nc1c(C)cccc1C | -10.7% | inactive | inactive | –
6 | CCCCCCCCCCCCCCCC[N+](C)(C)CC | – | inactive | inactive | 14.1 µM (active)
7 | C[C@H](CCC(=O)O)[C@H]1CC[C@H]2[C@@H]3C(=O)C[C@@H]4CC(=O)CC[C@]4(C)[C@H]3CC(=O)[C@]12C | 6.84% | inactive | inactive | –
8 | NC(=O)CC[C@@H]1NC(=O)[C@H](Cc2ccccc2)NC(=O)[C@H](Cc2ccc(O)cc2)NC(=O)CCSSC[C@@H](C(=O)N2CCC[C@H]2C(=O)N[C@@H](CCCN=C(N)N)C(=O)NCC(N)=O)NC(=O)[C@H](CC(N)=O)NC1=O | 1.03% and -0.48% | inactive | inactive | –
9 | CCCC(=O)O[C@]1(C(=O)CO)CC[C@H]2[C@@H]3CCC4=CC(=O)CC[C@]4(C)[C@H]3[C@@H](O)C[C@@]21C | 1.99% | inactive | inactive | –
10 | CC1(C)O[C@@H]2C[C@H]3[C@@H]4CCC5=CC(=O)CC[C@]5(C)[C@@]4(F)[C@@H](O)C[C@]3(C)[C@]2(C(=O)CCl)O1 | – | inactive | inactive | 8.91 µM (active)
11 | CC(=O)OCC(=O)[C@@]1(O)[C@H](C)C[C@H]2[C@@H]3CCC4=CC(=O)C=C[C@]4(C)[C@@]3(F)[C@@H](O)C[C@@]21C | 9.89% and -3.15% | inactive | inactive | –
12 | Cc1cccn2c(=O)c(-c3nnn[nH]3)cnc12 | -1.77% | inactive | inactive | –
13 | CN1C(CCl)Nc2cc(Cl)c(S(N)(=O)=O)cc2S1(=O)=O (stereo not given) | 12.5% | inactive | inactive | –
14 | CO/N=C1\CN(c2nc3c(cc2F)c(=O)c(C(=O)O)cn3C2CC2)CC1CN (stereo not given) | -1.09% | inactive | inactive | –
15 | C[C@@H]1C[C@H]2[C@@H]3CCC4=CC(=O)C=C[C@]4(C)[C@@]3(F)[C@@H](O)C[C@]2(C)[C@H]1C(=O)CO | 9.79% | inactive | inactive | –
16 | NC(=O)c1cc[n+](CC2=C(C(=O)[O-])N3C(=O)[C@@H](NC(=O)Cc4cccs4)[C@H]3SC2)cc1 | 1.11% | inactive | inactive | –
17 | CCOC(=O)/C=C(C)/C=C/C=C(C)/C=C/c1c(C)cc(OC)c(C)c1C | 14.1% | inactive | inactive | –
18 | O=C1OCCN1/N=C/c1ccc([N+](=O)[O-])o1 | 2.02% | inactive | inactive | –
19 | C[C@]12CCC(=O)C=C1CC[C@H]1[C@@H]3CC[C@](O)(C(=O)CO)[C@@]3(C)C[C@H](O)[C@@]12F | 15.9% and -1.69% | inactive | inactive | –
20 | CCN(CC)C(=O)/C(C#N)=C/c1cc(O)c(O)c([N+](=O)[O-])c1 | -6.8% | inactive | inactive | –

Row | SMILES | max response [1] | outcome [2] | outcome [3] | Potency [1]
21 | CC(C)COC(=O)c1ccc(N)cc1 | 10.2% | inactive | inactive | –
22 | Oc1c(I)cc(I)c2cccnc12 | – | inactive | inactive | 8.91 µM (active)
23 | COc1ccc(/C=C/C(=O)c2ccc(OC)cc2OC)cc1 | -14.8% | inactive | inactive | –
24 | CCOC(=O)c1cccc(N)c1 | -5.91% | inactive | inactive | –
25 | CC(=O)Nc1c(I)cc(I)c(C(=O)O)c1I | 44.8% | inactive | inactive | –
26 | CN(C(=O)CN(CCO)CC(=O)N(C)C(C)(C)Cc1ccccc1)C(C)(C)Cc1ccccc1 | -1.55% | inactive | inactive | –
27 | NCCC(O)(P(=O)(O)O)P(=O)(O)O | 1.74% | inactive | inactive | –
28 | CC(C)(C(=O)c1cccnc1)c1cccnc1 | 4.59% | inactive | inactive | –
29 | CCOC(=O)n1ccn(C)c1=S | 21.8% | inactive | inactive | –
30 | CC(=O)N(O)CCCCCNC(=O)CCC(=O)N(O)CCCCCNC(=O)CCC(=O)N(O)CCCCCN | 17.5% | inactive | inactive | –
31 | CC1(C)O[C@@H]2[C@@H](CO[C@@]3(COS(N)(=O)=O)OC(C)(C)O[C@@H]23)O1 | 4.37% | inactive | inactive | –
32 | Cc1c(C)n(CCN(C)C)c2ccc(C(=O)OCCN(C)C)cc12 | 8.04% | inactive | inactive | –
33 | CN1CCN(C(c2ccccc2)c2ccccc2)CC1 | -1.32% | inactive | inactive | –
34 | CC(=O)N/N=C/c1ccc([N+](=O)[O-])o1 | – | inactive | inactive | 31.6 µM (active)
35 | CC(C)n1nc(-c2cc3cc(O)ccc3[nH]2)c2c(N)ncnc21 | -4.02% | inactive | inactive | –
36 | O=S1(=O)c2cccc3cccc(c23)N1CCCN1CCN(c2ccc(F)cc2)CC1 | 13.8% | inactive | inactive | –
37 | C[C@]12CCC(=O)C=C1[C@@H]1C[C@@H]1[C@H]1[C@@H]3[C@@H]4C[C@@H]4[C@@]4(CCC(=O)O4)[C@@]3(C)CC[C@@H]12 | 5.27% | inactive | inactive | –
38 | O=c1[nH]c(=O)n([C@H]2CCCO2)cc1F | -0.456% | inactive | inactive | –
39 | OC[C@H]1O[C@@H](n2cnc3c(=S)nc[nH]c32)[C@H](O)[C@@H]1O | -4.52% | inactive | inactive | –
40 | C[C@]12CC[C@H]3[C@@H](CCC4=CC(=O)CC[C@@]43C)[C@@H]1CC[C@@H]2C(=O)CO | 8.05% | inactive | inactive | –
